# Reference: the antibiotic and cytotoxicity screens of Wong et al. (2023)
# About 3,300 (8.5%) of roughly 39,000 compounds were called active. Many of the other results were omitted from the sample, so actives are more common in it than they were.
# Tested on: HepG2
# Assay: cytotoxicity call (relative viability < 0.9)
# Settings: 10 µM
row,SMILES,cytotoxicity call
1,C[C@@H]1CN([C@@H](C)CO)C(=O)c2cc(NC(=O)C3CC3)ccc2O[C@@H]1CN(C)S(=O)(=O)c1cn(C)cn1,inactive
2,C[C@H](CO)N1C[C@H](C)[C@@H](CN(C)CC2CC2)OCCCC[C@H](C)Oc2ccc(NC(=O)Nc3ccccc3)cc2C1=O,inactive
3,O=C(C[C@@H]1C[C@H]2c3cc(NC(=O)Cc4ccncc4)ccc3O[C@H]2[C@H](CO)O1)NCCN1CCCCC1,inactive
4,COC(=O)CC[C@H]1CCCNC1,inactive
5,C[C@H]1CN([C@@H](C)CO)C(=O)c2cc(NC(=O)c3ccncc3)ccc2O[C@H]1CN(C)Cc1ccc(-c2ccccc2)cc1,inactive
6,C#CCSC1=N[C@@]2(COCc3ccc(OC)cc3)Oc3ccccc3[C@H]([C@H]2CO[Si](C)(C)C(C)(C)C)N1C(=O)c1ccccc1,inactive
7,C[C@H](CO)N1C[C@H](C)[C@H](CN(C)C(=O)CN(C)C)Oc2cc(C#Cc3ccccc3)ccc2S1(=O)=O,inactive
8,C[C@@H]1CCCCO[C@@H](CN(C)CC2CCCCC2)[C@H](C)CN([C@@H](C)CO)C(=O)c2cc(NC(=O)Nc3ccc4c(c3)OCO4)ccc2O1,inactive
9,COc1cc(-c2coc3cc(OCc4ccccc4)c(OC)c(O)c3c2=O)cc(OCc2ccccc2)c1OC,inactive
10,O=C(/C=C/c1ccc(CNc2ccc([C@H]3O[C@@H](CSc4ccncc4)C[C@H](c4ccccc4)O3)cc2)cc1)NO,active
11,COc1ccc([Si](C)(C)[C@@H]2[C@@H](CC(=O)N(CCO)Cc3ccccc3)O[C@]3(C(=O)N(Cc4ccc(N5C(=O)c6cccc7cccc5c67)cc4)c4ccccc43)[C@H]2C)cc1,active
12,CC(NCCC(c1ccccc1)c1ccccc1)c1ccccc1.Cl (configuration not stated),active
13,COc1ccc(CN(C)C[C@@H]2OCCCC[C@H](C)Oc3ccc(NS(=O)(=O)c4ccc(C)cc4)cc3C(=O)N([C@H](C)CO)C[C@H]2C)cc1,inactive
14,COc1ccnc(N)c1,inactive
15,C[C@@H]1CN([C@H](C)CO)C(=O)c2cc(NS(=O)(=O)c3cn(C)cn3)ccc2O[C@@H]1CN(C)Cc1ccccc1,inactive
16,C[C@@H]1NC(=O)[C@@H](N)CNC(=O)[C@H]([C@H]2CCN=C(N)N2)NC(=O)/C(=C\NC(N)=O)NC(=O)[C@H](CNC(=O)C[C@@H](N)CCCN)NC1=O,inactive
17,C[C@@H]1CCCCO[C@@H](CN(C)Cc2ccc(C(=O)Nc3ccccc3N)cc2)[C@@H](C)CN([C@H](C)CO)C(=O)c2cc(NS(=O)(=O)c3cccs3)ccc2O1,active
18,Cc1ccc(S(=O)(=O)Nc2ccc3c(c2)C(=O)N([C@@H](C)CO)C[C@@H](C)[C@H](CN(C)CC2CCCCC2)OCCCC[C@@H](C)O3)cc1,inactive
19,COc1ccccc1C#Cc1cnc2c(c1)C(=O)N([C@H](C)CO)C[C@H](C)[C@@H](CN(C)S(=O)(=O)c1cn(C)cn1)O2,inactive
20,C[C@H]1CN([C@@H](C)CO)C(=O)Cc2cc(NS(=O)(=O)c3ccc(F)cc3)ccc2O[C@H]1CN(C)S(=O)(=O)c1ccccc1,inactive
21,CO[C@@H](CN(C)S(=O)(=O)c1cn(C)cn1)[C@@H](C)CN(C(=O)Nc1ccc(C(F)(F)F)cc1)[C@@H](C)CO,inactive
22,C[C@@H]1CN([C@@H](C)CO)C(=O)Cc2cc(NS(=O)(=O)c3cccs3)ccc2O[C@@H]1CN(C)Cc1ccc(Oc2ccccc2)cc1,inactive
23,C[C@H]1CN([C@@H](C)CO)C(=O)Cc2cc(NC(=O)Cn3cnnn3)ccc2O[C@H]1CN(C)Cc1ccc(C(=O)O)cc1,inactive
24,C[C@@H]1CN([C@@H](C)CO)C(=O)c2cc(NC(=O)Nc3cccc4ccccc34)ccc2O[C@@H](C)CCCCO[C@H]1CN(C)Cc1ccc2c(c1)OCO2,active
25,CCC(=O)Nc1ccc2c(c1)OC[C@@H](C)N(C(=O)CN1CCOCC1)C[C@@H](C)[C@H](OC)CN(C)C2=O,inactive
26,COCC(=O)N(C)C[C@H]1Oc2cc(-c3ccc(C#N)cc3)ccc2S(=O)(=O)N([C@H](C)CO)C[C@H]1C,inactive
27,C[C@H]1CN([C@@H](C)CO)S(=O)(=O)c2ccc(C#CC3(O)CCCC3)cc2O[C@@H]1CN(C)C(=O)Nc1ccccc1,inactive
